Rows were chosen to be rich in hits. Some 2.8% of all compounds tested hit in one or more screens of this group.
Shn3 inh set2: reduces Shn3 3'UTR luciferase signal in osteoblasts; 360,000 compounds, 0.52% hits; Clone20 osteoblast Shn3 3'UTR firefly luciferase, 24 h; inhibition, % at 12.5 µM;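 active = mean inhibition of at least 75% with every replicate also reaching 75%; inconclusive = mean inhibition at least 75% but some replicate below; inactive = mean inhibition below 75%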;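 also: 0% = median of neutral control wells and 100% = pilot-screen positive control compound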
Env fusion inh: HIV envelope-mediated fusion inhibition | HeLa-JRFL Env/CEM21 cell fusion, luciferase | inhibition, % at 12.3 µM | 360,000 compounds, 1.1% hits | AID 651610;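 active = mean replicate inhibition score of at least 50 and every replicate individually at or above 50; inconclusive = only one of the two criteria met; inactive = mean below 50 and not all replicates reaching 50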;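 also: 0% = plate neutral controls and 100% = maraviroc near 300 nM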
N-glyco inh: blocks N-linked glycosylation in D54 reporter cells. D54 ERlucT glycosylation luciferase reporter, 24 h; percent of 100 nM tunicamycin response. reporter increase, % at 12.5 µM. 360,000 compounds, 0.23% hits;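 active = mean luciferase reporter signal, scaled so untreated is 0 and the glycosylation-blocking control 100, at or above a set limit in every replicate; inconclusive = mean reaches the limit but not every replicate does; inactive = mean below the limit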;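 also: luciferase carries N-glycosylation sites so blocking glycosylation raises the light; 0% = median of neutral control wells and 100% = median of 100 nM tunicamycin wells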
EBV LMP1 NFkB: Epstein-Barr LMP1 NF-kappaB reporter inhibition | LMP1-induced NF-kappaB luciferase reporter cells, luminescence | 350,000 compounds, 0.69% hits | inhibition, % at 12.5 µM; in the data active = inhibition above about 41%; inconclusive = no clear call, values can overlap the other calls;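 also: 0% = neutral control wells and 100% = reference inhibitor control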
PAX8 reporter: PAX8 transcriptional activity inhibition | RMG-I TPO-luciferase reporter, SteadyGlo, 24 h | inhibition, % at 12.6 µM | 360,000 compounds, 1.2% hits | AID 652154;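 active = mean replicate inhibition at least 60% with every replicate also reaching 60%; inconclusive = only one of the two criteria is met; inactive = mean below 60% and not all replicates reaching 60%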;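 also: luciferase light reporting Pax8 driven TPO promoter activity; plate controls were median of neutral control wells for no effect and mitoxantrone controls for full effect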
NSD2 HMT inh: inhibitors of human histone methyltransferase NSD2; O96028; NSD2 peptide methylation, AlphaScreen, 120 min; inhibition, % at 12.5 µM; 310,000 compounds, 0.54% hits; in the data active = inhibition above about 50%
Target sequence (O96028 whole entry, looked up): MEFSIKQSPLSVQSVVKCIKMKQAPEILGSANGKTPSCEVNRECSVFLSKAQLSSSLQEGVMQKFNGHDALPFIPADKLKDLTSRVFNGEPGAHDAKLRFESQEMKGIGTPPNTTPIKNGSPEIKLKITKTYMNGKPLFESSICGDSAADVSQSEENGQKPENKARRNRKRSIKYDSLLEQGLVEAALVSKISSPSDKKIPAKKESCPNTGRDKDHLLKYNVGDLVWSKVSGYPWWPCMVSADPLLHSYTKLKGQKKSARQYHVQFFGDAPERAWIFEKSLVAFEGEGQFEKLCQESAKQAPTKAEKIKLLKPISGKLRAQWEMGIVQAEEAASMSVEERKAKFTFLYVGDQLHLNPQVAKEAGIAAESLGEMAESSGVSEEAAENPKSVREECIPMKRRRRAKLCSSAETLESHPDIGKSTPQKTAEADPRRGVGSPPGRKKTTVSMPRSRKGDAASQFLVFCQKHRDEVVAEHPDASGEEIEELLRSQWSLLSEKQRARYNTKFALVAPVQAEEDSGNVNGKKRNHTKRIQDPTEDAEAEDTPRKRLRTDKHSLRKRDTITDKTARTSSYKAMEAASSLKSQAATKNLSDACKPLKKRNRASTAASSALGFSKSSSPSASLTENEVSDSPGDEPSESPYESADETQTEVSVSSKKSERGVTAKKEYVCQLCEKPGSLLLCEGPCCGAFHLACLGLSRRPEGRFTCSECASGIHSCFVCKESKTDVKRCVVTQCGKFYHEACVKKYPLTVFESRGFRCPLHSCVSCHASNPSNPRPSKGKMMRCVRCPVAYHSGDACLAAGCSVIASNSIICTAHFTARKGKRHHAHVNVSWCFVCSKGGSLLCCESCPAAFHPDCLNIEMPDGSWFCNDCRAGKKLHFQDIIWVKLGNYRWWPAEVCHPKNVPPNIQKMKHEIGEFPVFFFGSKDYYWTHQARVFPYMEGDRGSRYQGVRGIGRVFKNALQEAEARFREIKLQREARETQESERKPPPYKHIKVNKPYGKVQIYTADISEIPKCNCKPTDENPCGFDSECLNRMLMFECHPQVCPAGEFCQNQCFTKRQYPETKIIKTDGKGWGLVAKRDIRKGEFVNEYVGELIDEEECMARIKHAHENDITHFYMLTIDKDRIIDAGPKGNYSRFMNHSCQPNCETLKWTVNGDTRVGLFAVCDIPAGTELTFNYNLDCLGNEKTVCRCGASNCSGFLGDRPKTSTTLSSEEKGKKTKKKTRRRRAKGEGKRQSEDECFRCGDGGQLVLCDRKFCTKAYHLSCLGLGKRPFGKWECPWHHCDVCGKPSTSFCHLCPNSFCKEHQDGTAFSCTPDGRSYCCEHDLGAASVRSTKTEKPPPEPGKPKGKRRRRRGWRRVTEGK
* = called active by the depositor; u = inconclusive; x = no result given; [ ] = remark or other dose.

SMILES	Shn3 inh set2	Env fusion inh	N-glyco inh	EBV LMP1 NFkB	PAX8 reporter	NSD2 HMT inh
CO[C@@H]1CN(C)C(=O)c2cc(NC(=O)c3ccc4c(c3)OCO4)ccc2OC[C@@H](C)N(CC2CC2)C[C@@H]1C	x	3[16.7 µM]	x	x	-23	x
COc1ccc(Cl)cc1NC(=O)CN(C)S(=O)(=O)c1cccs1	10	5	1	47*	2	1
O=C(c1cccs1)N1CC=C(c2ccccc2)CC1	-33	-13	-2	73*	-48	-4
C[C@@H]1CN([C@H](C)CO)C(=O)c2cc(NC(=O)C3CCCCC3)ccc2O[C@@H]1CN(C)Cc1ccc(Oc2ccccc2)cc1	x	-9[16.7 µM]	x	x	x	x
CCOc1ccc2c(c1)-c1c(ssc1=S)C(C)(C)N2C(=O)c1ccco1	14	71*	7	8	16	7
CC(=O)Nc1ccc(NC(=O)c2ccc(-c3c(C)noc3C)c3ccoc23)cc1	5	6	u	x	-44	15
CC(=O)c1ccccc1-c1csc2ncnc(Sc3nnnn3C)c12	-14	8	14	-46	86*	x
COc1ccc(S(=O)(=O)N(C)C[C@H]2OCCCC[C@@H](C)Oc3ccc(NS(=O)(=O)c4ccc(Cl)cc4)cc3C(=O)N([C@@H](C)CO)C[C@H]2C)cc1	x	x	x	x	69*	x
COc1ccc(N(C(=O)CCl)C(C(=O)NCCc2ccccc2)c2cccs2)cc1 (stereo not drawn)	96*	x	-19	-3	113*	8
Cc1cc2ncn(/N=C/c3ccc([N+](=O)[O-])s3)c2cc1C	3	3	-1	-3	22	-1
COc1ccccc1-c1ccc2c(c1)[C@@H]1[C@@H](CCN1S(=O)(=O)c1ccccc1F)[C@H](CO)N2	x	x	x	x	81*	x
CC1=NN(c2cc(Cl)c(S(=O)(=O)O)cc2Cl)C(=O)C1	-2	14	1	-1	-1	6
CCN1CCN(c2sc(S(=O)(=O)CC)nc2S(=O)(=O)c2ccc(C)cc2)CC1	2	8	-7	10	17	2
C=CCNC(=O)[C@@H]1[C@H]2C(=O)O[C@H](c3ccccc3)[C@H](c3ccccc3)N2[C@H](c2ccccc2OCCO)[C@@]12C(=O)N(C(=O)OCCOC)c1ccc(C#CCC(C(=O)OC)C(=O)OC)cc12	x	-6[16.7 µM]	x	x	104*	x
COc1ccccc1C#Cc1ccc([C@H]2[C@@H](C#N)N(C(=O)C3CCCC3)[C@@H]2CO)cc1	x	13[16.7 µM]	x	x	48	x
COc1ccc([Si](C)(C)[C@H]2[C@H](CCO)O[C@@]3(C(=O)N(Cc4ccc(NC(C)=O)cc4)c4ccccc43)[C@@H]2C)cc1	x	10[16.7 µM]	x	x	111*	x
Cc1ccc(C(C(=O)NC2CCCCC2)N(C(=O)Cc2c[nH]c3ccccc23)c2ccccc2)o1 (stereo not drawn)	21	112*	-3	0	x	0
CCOc1cccc(/C=N/NC(=O)c2cc(C3CC3)[nH]n2)c1O	95*	23	-9	-4	36	32
COc1cccc(C(=O)Nc2cc(C)on2)c1	-45	-25	-2	-6	-140	-2
O=C(OCn1ncc(Br)c(Br)c1=O)c1ccccc1Cl	97*	x	-18	14	x	x
Cc1noc(C)c1NC(=O)Nc1cccc2c1O[C@H](CN(C)Cc1ccc(C(F)(F)F)cc1)[C@H](C)CN([C@@H](C)CO)C2=O	x	-24[16.7 µM]	x	x	81*	x
O=C(O)C1(Nc2ccccc2Cl)CCCC1	93*	12	0	1	18	1
CC1S/C(=C(\C#N)C(=O)NCc2ccco2)N(Cc2ccco2)C1=O (stereo not drawn)	1	x	3	41*	x	-2
CCN=C1S/C(=C\c2cn(CC(=O)NCc3ccco3)c3ccccc23)C(=O)N1CC	60	2	14	3	78*	-1
COc1cccc(-c2cnc3c(c2)C(=O)N([C@@H](C)CO)C[C@H](C)[C@H](CN(C)C(=O)Nc2ccccc2F)O3)c1	x	2[16.7 µM]	x	x	x	x
SMILES	Shn3 inh set2	Env fusion inh	N-glyco inh	EBV LMP1 NFkB	PAX8 reporter	NSD2 HMT inh
Cc1ccc(S(=O)(=O)Nc2ccc3c(c2)C(=O)N([C@H](C)CO)C[C@H](C)[C@H](CN(C)C)OCCCC[C@@H](C)O3)cc1	x	-4[16.7 µM]	x	x	-17	x
Cn1nc(-c2ccccn2)nc2c(=O)n(C)c(=O)nc1-2	98*	68*	-23	14	105*	x
C=CCn1c(SCC(=O)O)nc2sc(CC)cc2c1=O	-14	-8	2	-3	2	-2
COc1ccc(NC(=O)N(C)C[C@H]2Oc3ccc(NC(=O)Nc4c(C)noc4C)cc3CC(=O)N([C@@H](C)CO)C[C@H]2C)cc1	x	-41[16.7 µM]	x	x	-9	x
COCC(=O)N1CCCCN2[C@H](CO)[C@H](c3ccc(-c4ccc(C)cc4)cc3)[C@H]2C1	x	x	x	x	11	x
COc1ccccc1OCCNS(=O)(=O)c1ccc2oc3ccccc3c2c1	-6	58*	3	-3	26	-3
COc1ccc(NC(=O)Nc2ccc3c(c2)CC(=O)N([C@@H](C)CO)C[C@@H](C)[C@H](CN(C)Cc2ccc(Cl)c(Cl)c2)O3)cc1	x	9[16.7 µM]	x	x	72*	x
C[C@@H]1CN([C@@H](C)CO)C(=O)c2cc(NC(=O)Cc3cn(C)c4ccccc34)ccc2O[C@@H]1CN(C)C(=O)NC1CCCCC1	x	5[16.7 µM]	x	x	37	x
COc1ccccc1C#Cc1cnc2c(c1)C(=O)N([C@@H](C)CO)C[C@H](C)[C@H](CN(C)CC1CC1)O2	x	x	x	x	9	x
O=C(NCc1cc(C(F)(F)F)ccc1Cl)c1cccc2c1C(=O)c1ccc(N3CCC(N4CCCCC4)CC3)cc1S2(=O)=O	76	16	-21	-38	94*	x
CC(=O)n1cc([C@@H]2C=C(C(=O)N3CCCCCCC3)O[C@H](OCCCCO)C2)c2ccccc21	x	-4[16.7 µM]	x	x	10	x
COC1CC(C)C(OC)c2cc(O)cc(c2O)NC(=O)C(C)=CC=CC(C)C(OC(N)=O)C(C)=CC(C)C1OC (stereo not drawn)	-1	-48	3	48*	15	5
C[C@@H]1CCCCO[C@@H](CN(C)CC2CCCCC2)[C@@H](C)CN([C@H](C)CO)C(=O)c2cc(NC(=O)Nc3ccccc3)ccc2O1	x	8[16.7 µM]	x	x	-2	x
CN(C)C(=O)[C@H]1[C@H](CO)[C@H]2Cn3c(ccc(C4=CCCCC4)c3=O)[C@@H]1N2C	x	x	x	x	2	x
C[C@@H]1CCCCO[C@@H](CN(C)C(=O)c2ccccc2)[C@@H](C)CN([C@@H](C)CO)C(=O)c2cc(NC(=O)Nc3ccc(C(F)(F)F)cc3)ccc2O1	x	-5[16.7 µM]	x	x	86*	x
Cc1ccc(N/C(N)=N/c2nc(C)cc(N3CCCCC3)n2)c(C)c1	96*	9	11	15	51	x
COc1cccc(/C=N/Nc2ccnc(=O)[nH]2)c1O	-37	65*	-5	10	39	-1
N#Cc1ccc(CN2CCN(C(=O)CNC(=O)Cc3cccc4ccccc34)CC2)cc1	53	71*	0	23	30	x
COCc1cc(N2CCN(C(=O)OC(C)(C)C)C[C@H]2C)ccc1N1CCS(=O)(=O)CC1	x	59*	x	x	11	x
COc1ccc(N(C(=O)CSCC(=O)Nc2cc(C)on2)C(C(=O)NC2CCCCC2)c2ccc(O)c(O)c2)cc1 (stereo not drawn)	12	57*	-1	3	-8	4
